From PubChem
MCF10A rerep = inducers of DNA re-replication in MCF 10A breast cells | AID 624296 | Potency, µM (titrated, usually from 46.1 µM), for inactives: top-dose activity, positive = re-replication, usual class: activators | actives 2.9% (n = 350,000) | MCF 10A DNA re-replication, Hoechst nuclear intensity, 48 h; note: % of control where 0% means no effect; nearly all actives have a fitted effect of over 50% in size
ELG1 genotoxic = inducers of genotoxicity in HEK293T ELG1-luciferase cells; HEK293T ELG1-luciferase reporter, luminescence, 16 h; Potency, µM (titrated, usually from 46 µM), for the others: top-dose activity change, positive = activation, usual class: activators; actives 1.3% (n = 330,000); AID 504466; note: % of control where 0% means no effect; nearly all actives have a fitted effect of over 60% in size
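Cells (2,000/well) expressing the ELG1-luciferase fusion are dosed by pin tool and kept 16 hr at 37 °C, 5% CO2. Signal comes from ONE-Glo luciferase reagent after 30 min at room temperature.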
ELG1 repair inh = inhibitors of ELG1-dependent DNA repair in HEK293T cells. HEK293T ELG1-luciferase reporter, luminescence, 16 h; DNA damage induced by 5-fluorouridine. Potency, µM (highest dose often 46.1 µM), inactives show top-dose activity change, negative = inhibition, actives largely listed as inhibitors. actives 2.3% (n = 330,000); note: % is set by controls: 0 for no effect and ±100 for the full control effect; nearly all actives have a fitted effect of over 55% in size
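Cells (2,000 per well) received 5-fluorouridine plus test compound or DMSO and were incubated 16 hr at 37 °C, 5% CO2. Luciferase activity was read by luminescence 30 min after ONE-Glo addition; signal suppression marked inhibition of damage-induced ELG1 function.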
p53 reactivator = mutant p53 re-activation in reporter cells; H1299 p53-A138V BP100-luciferase reporter, luminescence, 24 h; Potency, µM (series often up to 92.2 µM), for the others: at the top dose activity change, positive = activation, usual class: activators; actives 0.063% (n = 320,000); AID 504706; note: % of control where 0% means no effect; nearly all actives have a fitted effect of over 45% in size
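p53-null H1299 cells stably carrying temperature-sensitive p53-A138V and a BP100-luciferase reporter were pinned with compounds (4-point, 1:5 series) and held 24 hrs at 37 deg C. Luminescence was read 10 min after detection reagent.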
SW480 rerep = induces DNA re-replication in SW480 colon adenocarcinoma cells. SW480 DNA re-replication, Hoechst DNA content imaging, 48 h. Potency, µM (titrated, usually from 46.1 µM), for inactives: at the top dose re-replication activation, usual class: activators. actives 1.8% (n = 340,000); note: % of control where 0% means no effect; nearly all actives have a fitted effect of over 55% in size
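DNA re-replication was detected as more nuclei of elevated Hoechst intensity after 48 hr exposure to compound (23 nL pinned per well of 250 cells).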
A-T KAP1 phos = potential ataxia-telangiectasia treatment; F2112 A-T fibroblasts, KAP-1 phosphorylation AlphaLISA; neocarzinostatin DNA damage 30 min before lysis; AID 485349; Potency, µM (highest dose often 57.5 µM), for inactives: at the top dose activation, usual class: activators; actives 0.19% (n = 320,000); note: % of control where 0% means no effect; nearly all actives have a fitted effect of over 45% in size
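hTERT-immortalized A-T patient fibroblasts (F2112), 500 cells/well in OPTI-MEM, 1% FBS, got compounds for 60 min, then NCS for 30 min at 37C. Lysates were then assayed for phospho-KAP-1 by AlphaLISA (anti-pKAP1 donor, anti-KAP1 acceptor beads), 6 hr at 25C.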
Active calls of the source: *; ? = inconclusive; . = no result given; [ ] = another dose, or the depositor's remark. Rows were chosen to be rich in hits. Some 7.1% of all compounds tested hit in one or more screens of this group. Calls come from the whole dose curve; as a rule, active = well fitted curve in the direction sought with a large enough effect; inconclusive = small, poorly fitted or top-dose-only effect, or another doubt; inactive = no such curve, though single readings can be large; an effect the other way counts as inactive or inconclusive. Potency is the fitted concentration of half-maximal effect.

SMILES	MCF10A rerep	ELG1 genotoxic	ELG1 repair inh	p53 reactivator	SW480 rerep	A-T KAP1 phos
CC(C)C(OC(=O)CN1C(=O)c2ccccc2C1=O)C(=O)NC1CCCC1 (stereo not given)	-3.1%	1.3%	6.2%	3.2%	-7.2%	4.8%
CC(=O)Nc1ccc(NC(=O)COC(=O)c2ccc(S(=O)(=O)N(C)c3ccccc3)cc2)cc1	8.3%	.	.	.	15.4%	.
Cc1nn(-c2ccccc2)c(C)c1C(=O)NCc1ccccc1F	-2.0%	4.4%	13.7%	3.4%	-4.7%	0.9%
O=C1CN(c2nc(-c3ccccc3)c3cc(Cl)ccc3n2)c2ccccc2N1	0.0%	12.2%	20.2%	.	?	-0.7%
Cc1ccccc1/C=N/Nc1ccnc2cc(Cl)ccc12	18.4µM*	-5.1%	?	-29.3%	?	1.3%
C/C(=N\NC(=O)CNC(=O)c1cccs1)c1ccc(Cl)c(Cl)c1	?	-0.5%	6.5%	-10.3%	3.66µM*	-3.6%
C=C1c2c(Cl)ccc(O)c2C(O)=C2C(=O)[C@@]3(O)C(O)=C(C(N)=O)C(=O)[C@@H](N(C)C)[C@@H]3[C@@H](O)[C@H]12	-1.2%[20.6 µM]	.	.	.	2.9%[20.6 µM]	.
C#C[C@@]1(O)CC[C@@H]2[C@@H]3CCC4=C(CCC(=O)C4)[C@H]3CC[C@]21C	3.9%[20.6 µM]	.	.	.	0.4%[20.6 µM]	.
CC1CCN(c2nnc(-c3ccccc3)c3ccccc23)CC1	11.2µM*	1.3%	1.9%	-2.4%	0.9%	8.2%
Cc1ccc2nc(C(F)(F)F)c(C#N)c(N)c2c1	3.26µM*	-36.0%	?	?	?	6.8%
O=C1/C(=C/c2ccc([N+](=O)[O-])cc2)C=C(c2ccccc2)N1c1ccccc1	17.4%	2.8%	0.1%	-11.0%	6.9%	-0.5%
O=C(Cn1cc([N+](=O)[O-])ccc1=O)NCC1COc2ccccc2O1 (stereo not given)	-2.5%	-2.5%	0.2%	5.0%	1.1%	4.1%
O=C(CN1CCN(C(C(=O)Nc2ccc(Cl)cc2C(F)(F)F)c2ccccc2)CC1)NC1CC1 (stereo not given)	8.7%	-4.2%	?	3.3%	-3.8%	2.7%
CCOc1ccc(CN2CCN(C(=O)c3cccc4ccccc34)CC2)cc1	5.3%	-1.7%	?	.	-43.3%	2.1%
O=C(NCc1ccc(F)cc1)N1CCN(C(=O)c2ccccc2)CC1	-2.6%	1.2%	-3.8%	2.8%	9.2%	5.1%
CCOc1cc(/C=N/NC(=O)c2cc(-c3cccc(OC)c3)nc3ccccc23)ccc1O	8.8%	.	.	.	?	.
CCOc1ccccc1N1CCN(C(=O)C2c3ccccc3Oc3ccccc32)CC1	6.51µM*	-2.4%	0.0%	-18.3%	16.4µM*	-1.7%
COc1ccccc1C1=NN(C2=NN=C(N)Cc3ncnn32)C(O)(C(F)(F)F)C1 (stereo not given)	0.581µM*	0.4%	-9.7%	-2.2%	56.3%	2.9%
c1ccc(-c2nc(NCc3ccco3)c3ccccc3n2)nc1	?	-9.5%	7.31µM*	-37.0%	5.8µM*	.
O=C(CCN1CCN(c2ccccc2)CC1)N/N=C/c1ccccc1OC(F)F	9.9%	-3.8%	11.6µM*	2.6%	3.26µM*	7.2%
CCOc1ccccc1NC(=O)c1nnn(CC(=O)Nc2cc(C)cc(C)c2)c1N	-0.7%	3.5%	?	5.6%	7.8%	0.0%
COCCn1c(-c2cccs2)nc2nc3ccccc3nc21	?	-2.2%	0.2%	4.3%	7.31µM*	4.5%
O=C(O)c1ccc2c(c1)C(=O)N([C@H](Cc1ccc(F)cc1)C(=O)O)C2=O	.	.	.	.	.	2.4%
FC(F)(F)c1ccccc1NC(=S)NN=C1CCCCCC1	?	-6.8%	-8.0%	2.7%	11.6µM*	0.4%
CCN(CC)S(=O)(=O)c1ccc(-c2nnc(SCC(N)=O)n2CC)cc1	-12.9%	1.0%	7.2%	1.6%	?	-12.2%
SMILES	MCF10A rerep	ELG1 genotoxic	ELG1 repair inh	p53 reactivator	SW480 rerep	A-T KAP1 phos
Cc1c(NC(=O)c2cc(-c3ccccc3)nc3ccccc23)c(=O)n(-c2ccccc2)n1C	?	-4.1%	5.8µM*	-8.8%	6.9%	7.9%
COc1ccc(-c2cc(C(=O)Nc3c(C)n(C)n(-c4ccccc4)c3=O)c3ccccc3n2)c(OC)c1	13.8%	-11.2%	10.3µM*	-7.4%	2.6%	-14.7%
COC(=O)CSc1[nH]c2ccccc2c1[N+](=O)[O-]	14.6µM*	1.1%	11.5%	0.8%	-3.3%	?
Cc1ccc2cc(CN(Cc3ccco3)C(=O)NCc3ccccc3)c(=O)[nH]c2c1C	24.5%	-9.5%	?	-5.5%	10.0%	-0.2%
CN(Cc1ccccc1Cl)C(=O)CNC(=O)C12CC3CC(CC(C3)C1)C2	11.0%	-4.4%	2.4%	-3.8%	-26.1%	-2.2%
CCN1C(=O)[C@H]2[C@@H](c3ccc(C)cc3)N3C(=O)N(c4ccc(OC)cc4)C(=O)[C@@]3(C)[C@H]2C1=O	-8.5%	0.8%	22.8%	.	-5.9%	5.0%
CC[C@]12c3[nH]c4cc(-c5ccco5)ccc4c3CCN1C(=O)[C@@H](CC(=O)NCc1ccc(OC)c(OC)c1)C[C@@H]2C(=O)N1CCN(C(=O)c2ccco2)CC1	3.8%	-4.9%	?	-5.0%	4.11µM*	4.7%
CCc1ccc(NC(=O)CCC(=O)Nc2nnc(C(F)(F)F)s2)cc1	-1.1%	9.4%	14.8%	37.6%	8.1%	0.4%
Cc1ccc(Nc2nnc(-c3ccc(N4CCOCC4)c([N+](=O)[O-])c3)c3ccccc23)cc1	-0.1%	-5.0%	?	-4.7%	?	-1.6%
C[C@]12c3[nH]c4ccc(Cl)cc4c3CCN1C(=O)[C@@H](CC(=O)NCc1cccc(C(F)(F)F)c1)C[C@@H]2C(=O)N1CCOCC1	?	-10.1%	23.1µM*	-2.0%	?	-2.0%[11.5 µM]
COc1ccc(/C=C/C(=O)c2ccccc2O)cc1	10.0%	16.4µM*	?	?	0.103µM*	16.9%
CC(C)Oc1ccc(C2NC(=O)c3ccccc3O2)cc1 (stereo not given)	-1.4%	0.1%	1.4%	-0.7%	-28.0%	6.0%
O=C(NCc1ccccn1)c1nc(Cn2ccc([N+](=O)[O-])n2)no1	-1.2%	-1.1%	1.2%	6.1%	-3.9%	-0.9%
COc1ccc(OCC(=O)Nc2ccc(N3CCOCC3)c(Cl)c2)cc1	-3.4%	-11.2%	?	-2.6%	1.5%	-3.3%
Cc1ccc(OCCCC(=O)Nc2ccc(Cl)c(S(=O)(=O)N3CCOCC3)c2)cc1	?	-7.1%	23.1µM*	-1.8%	?	-5.6%
O=C1CN(c2ccccc2)C(=S)N1C(=O)c1ccc(Br)cc1	-1.7%	18.3µM*	?	-1.9%	1.3%	-0.7%
Clc1ccc(CSc2nc3ccncc3[nH]2)cc1	-12.4%	2.91µM*	?	.	-23.2%	-13.5%
